Measurements as given in PubChem BioAssay (EPA / NIEHS).
Several values for one entry are separate records, joined by “and”; a condition that tells them apart may be missing. Equal entries are not always repeated. Records with an inconclusive call do not appear. Some compounds were tested as several samples or in several runs, with calls that do not always agree. Activity calls are given as the source filed them. How the source made its calls, unless noted: active means hit-call score of the fitted dose curve at least 0.9, where 1 is the maximum; inactive means score below 0.9.

Experiments:
[1] = target: Myc proto-oncogene protein (Homo sapiens) (UniProt P01106); assay: ATG_Myc_CIS: Attagene CIS-FACTORIAL HepG2 Assay for human Myelocytomatosis (Myc) Proto-Oncogene Transcription Factor (AID 2282990); conditions: HepG2, Attagene cis-reporter transcription factor activity; actives raise or lower the signal
Summary of the method: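 After 24 h chemical treatment of HepG2 cells carrying multiplexed cis-regulated reporter constructs, reporter transcripts quantified by RT-PCR and capillary electrophoresis of fluorescent fragments. Gain or loss fitted against DMSO baseline.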

[2] = ATG_NRF2_ARE_CIS: Attagene CIS-FACTORIAL HepG2 Assay for human Nuclear Factor Erythroid 2 Related Factor 2 (NFR2) response to Antioxidant Response Elements (ARE) (AID 2282992); conditions: HepG2 Attagene ARE/NRF2 reporter, transcription factor activity; actives raise or lower the signal;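 on AC50: reporter mRNA level measured by RT-PCR and capillary electrophoresis fluorescence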
Summary of the method: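 HepG2 cells transiently transfected with multiplexed cis-regulated reporter transcription units measure endogenous transcription factor activity. Reporter mRNA at 24 h is quantified by RT-PCR, fluorescent labelling and capillary electrophoresis, with bidirectional fitting relative to DMSO.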

[3] = ATG_Oct_MLP_CIS: Attagene CIS-FACTORIAL HepG2 Assay for human Octamer-Binding Transcription Factor (Oct) (AID 2282993); conditions: HepG2 Attagene cis-factorial Oct reporter, mRNA; actives raise or lower the signal
Summary of the method: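 HepG2 cells transiently transfected with cis-element-driven reporter transcription units (endogenous TF activity); 24 h compound exposure. Reporter mRNA quantified by RT-PCR, 6-FAM labelling, HpaI digestion and capillary electrophoresis; bidirectional fit versus DMSO baseline.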

[4] = target: Cellular tumor antigen p53 (Homo sapiens) (UniProt P04637); assay: ATG_p53_CIS: Attagene CIS-FACTORIAL HepG2 Assay for human p53 Transcription Factor (AID 2282994); conditions: HepG2 p53 cis-element reporter, Attagene mRNA; actives raise or lower the signal
Summary of the method: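 HepG2 cells transiently transfected with multiplexed cis-regulated reporter transcription units read endogenous TF activity. After 24 h compound exposure, reporter mRNA was quantified by RT-PCR, fluorescent labelling, HpaI digestion and capillary electrophoresis; bidirectional fits versus DMSO baseline.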

[5] = BSK_3C_TissueFactor: BioMAP Diversity Plus: 3C Assay for Tissue Factor Biomarker Activity (AID 2282997); conditions: BioMAP 3C HUVEC, tissue factor biomarker readout; actives raise or lower the signal
Summary of the method: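 Values derive from bidirectional curve fitting against DMSO of Tissue Factor ELISA signals, taken 24 h after dosing primary human umbilical vein endothelial cells.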

[6] = BSK_3C_uPAR: BioMAP Diversity Plus: 3C Assay for Urokinase-type plasminogen activator receptor (uPAR) Biomarker Activity (AID 2282998); conditions: BioMAP 3C HUVEC, uPAR biomarker ELISA; actives raise or lower the signal
Summary of the method: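 Primary human umbilical vein endothelial cells, 3C system; surface uPAR measured by ELISA 24 h after dosing. Cytotoxicity via SRB total protein in parallel cultures; bidirectional fit against DMSO.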

[7] = BSK_3C_VCAM1: BioMAP Diversity Plus: 3C Assay for Vascular cell adhesion molecule 1 (VCAM1) Biomarker Activity (AID 2282999); conditions: BioMAP 3C HUVEC, VCAM1 ELISA, cytokine-stimulated; actives raise or lower the signal
Summary of the method: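 Endothelial cells from human umbilical vein are treated with test chemical. At 24 h, VCAM-1 is measured by ELISA, and responses in either direction are fitted relative to DMSO.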

[8] = BSK_4H_Eotaxin3: BioMAP Diversity Plus: 4H Assay for Eotaxin 3 Biomarker Activity (AID 2283000); conditions: primary human endothelial cells (HUVEC); actives raise or lower the signal
Summary of the method: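 Endothelial primary cells (human umbilical vein) exposed to compound for 24 h. ELISA detection of Eotaxin-3.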

[9] = read-out: Intercellular Adhesion Molecule 1 (ICAM1), ICAM1 (gene 3383); assay: BSK_3C_ICAM1: BioMAP Diversity Plus: 3C Assay for Intercellular Adhesion Molecule 1 (ICAM1) Biomarker Activity (AID 2283003); conditions: primary human endothelial cells (HUVEC); actives raise or lower the signal
Summary of the method: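 HUVEC primary cells stimulated under 3C conditions; ICAM1 measured by ELISA 24 h after compound dosing. Curves fitted bidirectionally against the DMSO baseline. Overt cytotoxicity checked by SRB staining of parallel cultures.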

[10] = BSK_3C_Proliferation: Cell Proliferation Assessment in the BioMAP Diversity Plus: 3C Assay (AID 2283006); conditions: primary human endothelial cells (HUVEC);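 on AC50: potency may reflect either rise or fall in cell number versus DMSO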
Summary of the method: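 Subconfluent HUVEC (3C system) cultured with chemical; relative cell number read at 48 h by sulforhodamine B total-protein staining (0.1% SRB after 10% TCA fixation, 560 nm). Bidirectional fit relative to DMSO.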

[11] = target: Peroxisome proliferator-activated receptor gamma (Homo sapiens) (UniProt P37231); assay: ATG_PPARg_TRANS: Attagene TRANS-FACTORIAL HepG2 Assay for human Peroxisome Proliferator-activated Receptor-gamma (PPARg) (AID 2283007; active means hit-call score of the fitted dose curve at least 0.9, where 1 is the maximum)
Summary of the method: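 HepG2 cells are transiently transfected with GAL4-UAS reporter units driven by chimeric NR-Gal4 fusions and dosed for 24 h. Reporter mRNA is quantified by RT-PCR, 6-FAM labelling, HpaI digestion and capillary electrophoresis. Induction is scored against DMSO.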

[12] = target: Nuclear receptor subfamily 1 group I member 2 (Homo sapiens) (UniProt O75469); assay: ATG_PXR_TRANS: Attagene TRANS-FACTORIAL HepG2 Assay for human Pregnane X Receptor (PXR) (AID 2283008; active means hit-call score of the fitted dose curve at least 0.9, where 1 is the maximum)
Summary of the method: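 HepG2 cells transiently transfected with multiple reporter units, here a PXR-GAL4 chimera driving a GAL4-UAS reporter; 24 h compound exposure. Reporter mRNA measured by RT-PCR, FAM labelling and capillary electrophoresis; gain of signal fitted against DMSO baseline.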

[13] = target: human Retinoic Acid Receptor gamma (RARg), RARG (gene 5916) (UniProt P13631); assay: ATG_RARg_TRANS: Attagene TRANS-FACTORIAL HepG2 Assay for human Retinoic Acid Receptor gamma (RARg) (AID 2283009; active means hit-call score of the fitted dose curve at least 0.9, where 1 is the maximum)
Summary of the method: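 HepG2 transiently transfected with GAL4-UAS reporter units and chimeric NR-Gal4 constructs; 24 h compound exposure. Reporter mRNA quantified by RT-PCR, FAM labeling, HpaI digestion and capillary electrophoresis; gain-of-signal versus DMSO.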

[14] = target: human Peroxisome Proliferator-activated Receptor alpha (PPARa), PPARA (gene 5465) (UniProt Q07869); assay: ATG_PPARa_TRANS: Attagene TRANS-FACTORIAL HepG2 Assay for human Peroxisome Proliferator-activated Receptor alpha (PPARa) (AID 2283001; active means hit-call score of the fitted dose curve at least 0.9, where 1 is the maximum)
Summary of the method: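 Read-out is fluorescence of reporter cDNA fragments resolved by capillary electrophoresis after RT-PCR. Human HepG2 liver cells carried transfected PPARa-Gal4 chimera and GAL4-UAS reporter units, treated 24 h; activity scored as increase over DMSO.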

[15] = target: human Peroxisome Proliferator-activated Receptor delta (PPARd), PPARD (gene 5467) (UniProt Q03181); assay: ATG_PPARd_TRANS: Attagene TRANS-FACTORIAL HepG2 Assay for human Peroxisome Proliferator-activated Receptor delta (PPARd) (AID 2283002; active means hit-call score of the fitted dose curve at least 0.9, where 1 is the maximum)
Summary of the method: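 Read-out is induced reporter mRNA, quantified by RT-PCR with fluorescent labelling and capillary electrophoresis after 24 h dosing. Cells are HepG2 transiently carrying multiple GAL4-UAS reporter units driven by exogenous NR-GAL4 chimeras; DMSO serves as baseline.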

[16] = ATG_NF_kB_CIS: Attagene CIS-FACTORIAL HepG2 Assay for human Nuclear Factor Kappa B (NF-kB) (AID 2282991); conditions: HepG2 Attagene cis-factorial NF-kB reporter mRNA; actives raise or lower the signal
Summary of the method: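 HepG2 cells transfected with cis-promoter-driven reporter units, so endogenous transcription factor activity is measured. Reporter mRNA quantified 24 h after dosing by RT-PCR and capillary electrophoresis, with bidirectional fitting against DMSO.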

[17] = target: human Retinoic Acid Receptor beta (RARb), RARB (gene 5915) (UniProt P10826); assay: ATG_RARb_TRANS: Attagene TRANS-FACTORIAL HepG2 Assay for human Retinoic Acid Receptor beta (AID 2283004; active means hit-call score of the fitted dose curve at least 0.9, where 1 is the maximum)
Summary of the method: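 HepG2, transient MRTU transfection, NR–Gal4 chimera, 24 h treatment; RT-PCR plus CE fluorescence detection of reporter mRNA; gain of signal vs DMSO.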

[18] = target: human RAR-related Orphan Receptor gamma (RORg), RORC (gene 6097) (UniProt P51449); assay: ATG_RORg_TRANS: Attagene TRANS-FACTORIAL HepG2 Assay for human RAR-related Orphan Receptor gamma (RORg) (AID 2283011; active means hit-call score of the fitted dose curve at least 0.9, where 1 is the maximum)
Summary of the method: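 Activity is scored as increase in GAL4-UAS reporter mRNA over DMSO, detected by fluorescent RT-PCR and capillary electrophoresis in HepG2 cells transiently expressing a RORg-Gal4 chimera, 24 h after dosing.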

[19] = target: human RAR-related Orphan Receptor beta (RORb), RORB (gene 6096) (UniProt Q92753); assay: ATG_RORb_TRANS: Attagene TRANS-FACTORIAL HepG2 Assay for human RAR-related Orphan Receptor beta (RORb) (AID 2283010; active means hit-call score of the fitted dose curve at least 0.9, where 1 is the maximum)
Summary of the method: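 HepG2 cells transiently transfected with GAL4-UAS reporter units expressing chimeric NR-Gal4 protein; reporter mRNA measured 24 h after dosing by RT-PCR, 6-FAM labelling and capillary electrophoresis. Gain-of-signal fitted relative to DMSO baseline.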

Measured: AC50

human Peroxisome Proliferator-activated Receptor alpha (PPARa), PPARA (gene 5465), sequence (Q07869 whole entry, looked up, the tested form may be a part): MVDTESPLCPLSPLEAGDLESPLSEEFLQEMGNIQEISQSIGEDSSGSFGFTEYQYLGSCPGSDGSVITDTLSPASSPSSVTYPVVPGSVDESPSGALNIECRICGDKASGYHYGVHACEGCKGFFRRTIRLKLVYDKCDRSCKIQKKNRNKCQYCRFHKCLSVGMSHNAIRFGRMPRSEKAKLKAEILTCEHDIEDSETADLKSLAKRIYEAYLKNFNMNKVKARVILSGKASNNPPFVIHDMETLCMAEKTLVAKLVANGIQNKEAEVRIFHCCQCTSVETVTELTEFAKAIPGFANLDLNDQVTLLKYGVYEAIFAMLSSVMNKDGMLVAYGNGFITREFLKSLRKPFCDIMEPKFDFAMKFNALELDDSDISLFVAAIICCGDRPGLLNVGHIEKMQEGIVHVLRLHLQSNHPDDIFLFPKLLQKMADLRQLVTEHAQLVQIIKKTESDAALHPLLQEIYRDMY
human RAR-related Orphan Receptor beta (RORb), RORB (gene 6096), sequence (Q92753 whole entry, looked up, the tested form may be a part): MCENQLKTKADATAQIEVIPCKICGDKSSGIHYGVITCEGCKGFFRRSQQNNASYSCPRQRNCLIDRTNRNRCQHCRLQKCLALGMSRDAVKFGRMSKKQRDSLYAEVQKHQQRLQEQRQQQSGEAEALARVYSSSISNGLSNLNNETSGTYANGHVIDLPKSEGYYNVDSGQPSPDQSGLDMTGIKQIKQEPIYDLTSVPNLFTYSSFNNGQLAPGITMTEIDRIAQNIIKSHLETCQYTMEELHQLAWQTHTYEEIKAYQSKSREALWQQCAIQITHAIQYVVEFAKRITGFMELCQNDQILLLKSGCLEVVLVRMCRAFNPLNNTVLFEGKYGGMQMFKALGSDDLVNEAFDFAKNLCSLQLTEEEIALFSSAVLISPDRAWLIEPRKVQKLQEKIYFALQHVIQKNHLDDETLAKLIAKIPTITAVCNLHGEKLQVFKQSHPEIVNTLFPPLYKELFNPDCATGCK
Cellular tumor antigen p53 (Homo sapiens), sequence (P04637 whole entry, looked up): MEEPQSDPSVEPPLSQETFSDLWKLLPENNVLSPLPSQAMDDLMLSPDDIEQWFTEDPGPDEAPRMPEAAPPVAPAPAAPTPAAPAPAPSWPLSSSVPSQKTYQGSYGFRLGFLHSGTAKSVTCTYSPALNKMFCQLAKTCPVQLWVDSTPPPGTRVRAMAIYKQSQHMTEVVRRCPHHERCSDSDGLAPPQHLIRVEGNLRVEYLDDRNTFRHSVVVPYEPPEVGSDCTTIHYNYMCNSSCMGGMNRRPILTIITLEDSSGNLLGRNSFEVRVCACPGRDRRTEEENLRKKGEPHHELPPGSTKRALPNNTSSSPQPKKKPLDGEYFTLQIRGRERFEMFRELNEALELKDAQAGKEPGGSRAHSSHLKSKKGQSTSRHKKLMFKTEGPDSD
human Retinoic Acid Receptor gamma (RARg), RARG (gene 5916), sequence (P13631 whole entry, looked up, the tested form may be a part): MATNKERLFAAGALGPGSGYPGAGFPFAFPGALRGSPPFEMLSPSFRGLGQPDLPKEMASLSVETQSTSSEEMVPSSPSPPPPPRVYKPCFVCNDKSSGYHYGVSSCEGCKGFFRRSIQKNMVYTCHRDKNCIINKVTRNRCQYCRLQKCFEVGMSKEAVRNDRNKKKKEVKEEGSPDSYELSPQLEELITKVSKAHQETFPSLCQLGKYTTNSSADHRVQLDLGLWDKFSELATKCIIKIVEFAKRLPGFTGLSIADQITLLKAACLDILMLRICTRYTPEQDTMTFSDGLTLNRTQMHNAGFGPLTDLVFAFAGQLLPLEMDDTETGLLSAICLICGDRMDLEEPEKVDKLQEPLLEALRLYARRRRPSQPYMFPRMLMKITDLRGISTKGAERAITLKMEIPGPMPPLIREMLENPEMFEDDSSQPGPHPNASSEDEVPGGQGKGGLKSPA
Peroxisome proliferator-activated receptor gamma (Homo sapiens), sequence (P37231 whole entry, looked up, the tested form may be a part): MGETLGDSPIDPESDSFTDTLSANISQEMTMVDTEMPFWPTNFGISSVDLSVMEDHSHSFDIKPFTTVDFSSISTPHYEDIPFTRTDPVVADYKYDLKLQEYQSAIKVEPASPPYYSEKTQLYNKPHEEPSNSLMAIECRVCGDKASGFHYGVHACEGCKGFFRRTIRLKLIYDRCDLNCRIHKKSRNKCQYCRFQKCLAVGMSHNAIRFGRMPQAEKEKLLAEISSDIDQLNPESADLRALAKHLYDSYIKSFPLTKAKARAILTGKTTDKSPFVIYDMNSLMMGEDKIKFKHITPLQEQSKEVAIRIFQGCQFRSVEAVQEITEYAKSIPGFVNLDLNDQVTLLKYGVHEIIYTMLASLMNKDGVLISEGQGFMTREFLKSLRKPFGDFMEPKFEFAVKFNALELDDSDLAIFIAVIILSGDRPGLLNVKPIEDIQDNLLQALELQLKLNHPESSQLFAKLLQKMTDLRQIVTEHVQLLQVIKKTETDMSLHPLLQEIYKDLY
human Peroxisome Proliferator-activated Receptor delta (PPARd), PPARD (gene 5467), sequence (Q03181 whole entry, looked up, the tested form may be a part): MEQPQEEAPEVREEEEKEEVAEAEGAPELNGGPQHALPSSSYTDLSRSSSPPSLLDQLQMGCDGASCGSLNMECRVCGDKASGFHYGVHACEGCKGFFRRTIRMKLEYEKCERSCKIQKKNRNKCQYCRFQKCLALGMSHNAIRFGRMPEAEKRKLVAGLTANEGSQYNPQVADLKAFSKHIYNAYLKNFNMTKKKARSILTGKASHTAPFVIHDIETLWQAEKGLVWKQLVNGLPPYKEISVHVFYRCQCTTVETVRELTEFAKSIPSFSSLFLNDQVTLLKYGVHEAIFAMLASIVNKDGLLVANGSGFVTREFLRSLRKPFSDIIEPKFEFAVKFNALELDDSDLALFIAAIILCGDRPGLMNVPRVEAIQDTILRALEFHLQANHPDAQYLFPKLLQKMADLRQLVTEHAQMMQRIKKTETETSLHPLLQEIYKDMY
Myc proto-oncogene protein (Homo sapiens), sequence (P01106 whole entry, looked up, the tested form may be a part): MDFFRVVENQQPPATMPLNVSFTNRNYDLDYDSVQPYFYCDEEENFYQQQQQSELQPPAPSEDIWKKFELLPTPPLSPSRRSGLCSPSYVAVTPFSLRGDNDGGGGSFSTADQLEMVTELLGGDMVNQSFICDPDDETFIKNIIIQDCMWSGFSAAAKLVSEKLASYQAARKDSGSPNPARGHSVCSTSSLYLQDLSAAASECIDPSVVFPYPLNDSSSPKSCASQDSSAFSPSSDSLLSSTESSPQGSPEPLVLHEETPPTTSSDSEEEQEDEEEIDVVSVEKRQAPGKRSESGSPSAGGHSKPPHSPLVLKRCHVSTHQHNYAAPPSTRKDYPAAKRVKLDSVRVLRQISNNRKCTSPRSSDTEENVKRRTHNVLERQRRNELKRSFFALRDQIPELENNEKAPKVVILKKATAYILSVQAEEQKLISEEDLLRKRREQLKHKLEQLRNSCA
Nuclear receptor subfamily 1 group I member 2 (Homo sapiens), sequence (O75469 whole entry, looked up, the tested form may be a part): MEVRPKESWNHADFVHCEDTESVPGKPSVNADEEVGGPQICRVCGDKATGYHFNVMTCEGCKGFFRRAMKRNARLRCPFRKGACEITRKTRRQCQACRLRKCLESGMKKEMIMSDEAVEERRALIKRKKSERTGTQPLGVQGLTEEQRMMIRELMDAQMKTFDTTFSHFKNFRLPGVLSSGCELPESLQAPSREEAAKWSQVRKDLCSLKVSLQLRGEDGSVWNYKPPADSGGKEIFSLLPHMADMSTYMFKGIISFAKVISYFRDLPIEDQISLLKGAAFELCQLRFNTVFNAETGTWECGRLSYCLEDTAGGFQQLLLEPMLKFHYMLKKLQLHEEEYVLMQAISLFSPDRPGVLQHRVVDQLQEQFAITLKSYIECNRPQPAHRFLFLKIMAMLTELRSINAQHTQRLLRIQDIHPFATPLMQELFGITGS
human RAR-related Orphan Receptor gamma (RORg), RORC (gene 6097), sequence (P51449 whole entry, looked up, the tested form may be a part): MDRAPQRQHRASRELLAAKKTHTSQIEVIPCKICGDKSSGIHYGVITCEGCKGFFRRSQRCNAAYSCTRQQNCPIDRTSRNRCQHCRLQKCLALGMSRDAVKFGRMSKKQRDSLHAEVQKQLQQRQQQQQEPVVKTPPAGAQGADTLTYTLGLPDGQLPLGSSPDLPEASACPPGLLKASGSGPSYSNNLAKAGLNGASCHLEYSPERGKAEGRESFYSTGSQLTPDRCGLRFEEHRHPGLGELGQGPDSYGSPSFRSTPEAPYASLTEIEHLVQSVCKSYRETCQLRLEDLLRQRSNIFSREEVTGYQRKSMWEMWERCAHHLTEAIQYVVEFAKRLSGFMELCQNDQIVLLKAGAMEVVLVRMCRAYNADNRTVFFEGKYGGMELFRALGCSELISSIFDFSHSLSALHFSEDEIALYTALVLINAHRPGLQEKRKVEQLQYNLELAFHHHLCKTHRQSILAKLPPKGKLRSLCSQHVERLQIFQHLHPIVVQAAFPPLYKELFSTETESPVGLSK
human Retinoic Acid Receptor beta (RARb), RARB (gene 5915), sequence (P10826 whole entry, looked up, the tested form may be a part): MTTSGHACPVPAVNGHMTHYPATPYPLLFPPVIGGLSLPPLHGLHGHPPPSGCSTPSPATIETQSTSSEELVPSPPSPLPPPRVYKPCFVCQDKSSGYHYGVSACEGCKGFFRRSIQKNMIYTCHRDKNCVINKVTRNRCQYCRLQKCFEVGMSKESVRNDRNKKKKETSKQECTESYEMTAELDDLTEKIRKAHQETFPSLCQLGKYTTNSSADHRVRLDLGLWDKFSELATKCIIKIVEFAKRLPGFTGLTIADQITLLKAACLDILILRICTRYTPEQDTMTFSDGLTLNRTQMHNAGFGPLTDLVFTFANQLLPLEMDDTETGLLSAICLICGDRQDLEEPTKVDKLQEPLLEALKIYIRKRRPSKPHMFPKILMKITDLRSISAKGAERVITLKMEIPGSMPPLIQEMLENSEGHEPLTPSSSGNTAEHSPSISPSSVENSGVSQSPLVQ

Cc1c([N+](=O)[O-])c(C)c([N+](=O)[O-])c(C(C)(C)C)c1[N+](=O)[O-]
inactive: [1] | [2] | [3] | [4] | [5] | [11] | [13]
active: [6] 20 µM | [7] 20 µM | [8] 28.2 µM | [9] 20 µM | [10] 26.8 µM | [12] 2.05 µM

CC(C)(C)c1cc([N+](=O)[O-])cc(C(C)(C)C)c1O
active: [2] 2.48 µM | [3] 19.8 µM | [5] 3.94 µM | [6] 0.467 µM | [7] 9.12 µM | [8] 0.016 µM | [10] 0.704 µM | [11] 5.15 µM | [12] 6.49 µM
inactive: [1] | [4] | [14] | [15] | [9] | [13]

Cl[C@H]1OCCO[C@@H]1Cl
inactive: [1] | [16] | [2] | [4] | [14] | [17] | [11] | [12] | [13] | [18]

CCOP(=S)(OCC)OP(=S)(OCC)OCC
inactive: [1] | [2] | [3] | [4] | [5] | [15] | [19]
active: [6] 34 µM | [7] 31.9 µM | [8] 35.6 µM | [9] 36.8 µM | [10] 31.6 µM | [11] 25.8 µM | [12] 0.94 µM

CC(c1ccccc1)(c1ccc(O)cc1)c1ccc(O)cc1
active: [16] 14.6 µM | [2] 11.1 µM | [4] 16.2 µM
inactive: [1] | [15] | [17] | [11]

CNC(=O)N(C)c1nc2ccccc2s1
active: [2] 14.5 µM | [12] 52.8 µM
inactive: [1] | [16] | [14] | [15] | [11] | [19]

CCCCOC(=O)COC(=O)c1ccccc1C(=O)OCCCC
active: [10] 26.1 µM | [11] 51.4 µM | [12] 27.4 µM
inactive: [1] | [2] | [3] | [4] | [5] | [6] | [8] | [14] | [15] | [9] | [10]

CCOC(=O)c1ccccc1S(=O)(=O)NC(=O)Nc1nc(Cl)cc(OC)n1
inactive: [1] | [16] | [2] | [4] | [14] | [12] | [13] | [19]

CC(O)(CS(=O)(=O)c1ccc(F)cc1)C(=O)Nc1ccc(C#N)c(C(F)(F)F)c1 (stereo not drawn)
inactive: [1] | [16] | [4] | [12] | [13]
active: [2] 94.5 µM

CC1(C)[C@H](C(=O)O[C@H](C#N)c2cccc(Oc3ccccc3)c2)[C@@H]1/C=C(\Cl)C(F)(F)F
active: [11] 5.86 µM and 4.64 µM | [12] 152 nM and 288 nM
not listed: [7] | [13] | [14] | [16] | [17] | [19]
inactive: all other assays above
